Nrf2 activator: qHTS of Nrf2 Activators; AREc32 ARE-luciferase reporter (MCF7-derived line), luminescence, 24 h; 0.31% of 410,000 active; Potency, µM (top dose mostly 46.1 µM), for the others: at the top dose activation, actives largely listed as activators; further: % of control where 0% means no effect; nearly all actives have a fitted effect of over 65% in size
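AREc32_Fluc, 1000 cells/well, OPTI-MEM + 5% FBS, o/n 37 deg C 5% CO2; 23 nL cpd by pin tool, 24 hr; Steady-Glo 30 min RT, luminescence.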
ATXN viability: Viability Counterscreen for Primary qHTS for Inhibitors of ATXN expression; AID 651635, 2014; 0.49% of 400,000 active; S2 cells (HEK-293 line with an ATXN2-luciferase reporter) viability, CellTiter-Fluor protease fluorescence, 24 h; Potency, µM (top dose mostly 56.7 µM), actives largely listed as cytotoxic; further: nearly all actives have a fitted effect of over 40% in size
ATXN2 expr inh: Primary qHTS for Inhibitors of ATXN expression | HEK-293 ATXN2-luciferase reporter, luminescence, 24 h | Potency, µM (top dose mostly 57 µM), for inactives: at the top dose activity change, negative = inhibition, actives largely listed as inhibitors | 0.72% of 360,000 active; further: on the % scale 0 is the no-effect control and ±100 the full control effect; nearly all actives have a fitted effect of over 55% in size
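qHTS (up to 57 uM final) was run with 24 h compound exposure of reporter cells at 37 °C. Each well was multiplexed: SteadyGlo luminescence measured ATXN2-luciferase expression after a fluorogenic Gly-Phe-AFC viability readout (25 uM final).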
Nrf2 inh: Nrf2 qHTS screen for inhibitors; 2.1% of 360,000 active; A549 ARE-Fluc reporter, luciferase luminescence, 18-24 h; Potency, µM (doses to about 46 µM), without a hit: top-dose activity change, negative = inhibition, usual class: inhibitors; further: on the % scale 0 is the no-effect control and ±100 the full control effect; nearly all actives have a fitted effect of over 60% in size
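Quantitative HTS in A549 cells stably bearing an antioxidant response element-firefly luciferase construct. Inhibition of Nrf2-driven transcription was scored by luminescence after 18-24 h of compound exposure at 37 °C.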
A549 tox: Nrf2 qHTS screen for inhibitors: counterscreen for cytotoxicity; A549 ARE-Fluc cells, CellTiter-Fluor viability, 18-24 h; Potency, µM (highest dose often 46 µM), for inactives: at the highest dose activity change, negative = cytotoxicity, usual class: inhibitors; 0.16% of 390,000 active; further: on the % scale 0 is the no-effect control and ±100 the full control effect
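Cytotoxicity counterscreen: CellTiter-Fluor fluorescence was measured in A549 ARE_Fluc cells after 18-24 h of compound exposure in a concentration series. The subsequent BugLite luminescent read reports ARE-luciferase activity.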
* marks the source's active call; other numbers are inactive results; i = inactive; ? = inconclusive; . = not tested or not shown. Rows were chosen to be rich in hits. Some 2.9% of all compounds tested hit in one or more screens of this group. The call rests on the fitted dose curve; in most records, active means well fitted curve in the direction sought with a large enough effect; inconclusive means small, poorly fitted or top-dose-only effect, or another doubt; inactive means no such curve, though single readings can be large; an effect the other way counts as inactive or inconclusive. Potency means the concentration at half of the fitted maximal effect.

SMILES	Nrf2 activator	ATXN viability	ATXN2 expr inh	Nrf2 inh	A549 tox
COc1cccc(/C=C/c2nc(C#N)c(N3CCCCC3)o2)c1	5.1%	.	.	-2.3%	11.2%
O=S(=O)(NCCNc1nc(-c2ccco2)nc2ccccc12)c1ccccc1	.	.	.	12.5%	-3.0%
O=S(=O)(Nc1cc(Cl)ccc1-n1cncn1)c1cc(Br)ccc1Br	0.5%	?	?	13µM*	?
COc1cc(CNCCCN2CCOCC2)cc(Br)c1OCc1ccc(Cl)cc1	-2.9%	.	21.2µM*	-4.0%	-26.3%
O=[S+]([O-])(c1ccc2c(c1)OCCO2)N1CCN([S+](=O)([O-])c2ccc(F)cc2Cl)CC1	.	.	.	-19.6%	1.0%
CN1CCCN=C1/C=C/c1cccs1	-0.5%	i	-3.5%	2.7%	2.4%
CCN(C(=O)C(C)N1C(=O)/C(=C/c2ccco2)SC1=S)C1CCS(=O)(=O)C1 (configuration not stated)	25.2%	.	-36.9%	?	14.6µM*
CC(=O)c1ccc(-c2cc(C3C4C=CCC(C)C4C(=O)N3Cc3ccccc3)ccc2F)cc1 (configuration not stated)	.	.	.	?	-12.9%
CCC(C(=O)OCCN1CCOC(c2ccccc2)C1C)c1ccccc1 (configuration not stated)	.	i	-9.0%	.	.
Cc1ccccc1C(=O)N1CCN(c2ccc(NC(=O)CSc3ccc(Cl)cc3)cc2)CC1	0.4%	i	?	20.6µM*	-28.0%
COC(=O)c1cccc(C(=O)N2CCc3c(C(=O)OC)c(OCc4ccccn4)cc(=O)n3CC2)c1	.	i	.	.	.
COCCN1CCN(C(=O)c2cnn(-c3ncc4c(n3)-c3ccc(OC)cc3CC4)c2C2CC2)CC1	.	i	.	.	.
C[C@@H]1CN(Cc2ccc(F)cc2)[C@@H](C)CN1C(=O)c1cc2c(C(=O)C(=O)N(C)C)cn(C)c2cc1Cl	.	.	-17.4%	.	.
COc1ccccc1-c1c(C)nn2c(N3CCN(Cc4ccccc4)CC3)cc(C)nc12	1.7%	?	-30.0%	23.1µM*	-5.8%
COc1cccc(/C=N/NC(=O)C(C)n2nc(C)c([N+](=O)[O-])c2C)c1O (configuration not stated)	0.4%	?	25.1µM*	-1.3%	-1.7%
CC(=O)N[C@@H](CCC(N)=O)C(=O)O	.	i	5.4%	.	.
Cc1cc(C)cc(OCCn2c(C3CC(=O)N(c4ccccc4Cl)C3)nc3ccccc32)c1 (configuration not stated)	2.5%	.	.	?	?
CCN(Cc1ccccc1)S(=O)(=O)c1cc(C(=O)NC2CCCCCC2)ccc1OC	0.0%	i	1.0%	?	?
CN(C)c1ccc(/C=C/c2cc[n+](C)cc2)cc1	2.9%	?	-38.3%	4.11µM*	20.6µM*
NC(=O)c1c(NC(=O)c2nc(SCc3ccccc3F)ncc2Cl)sc2c1CCCC2	0.6%	i	6.3%	0.3%	-9.8%
Cc1cccc(N2CCN(C(=O)c3ccccc3SCC(=O)N3CCCC3)CC2)c1C	3.7%	i	-13.0%	23.1µM*	?
OC1(c2cccnc2)CCN(Cc2ccc3c(c2)CN(Cc2cc(F)ccc2F)CCO3)CC1	.	i	.	.	.
CC(=O)Nc1ccc(C(=O)OCC(=O)N(c2ccccc2)C2CCS(=O)(=O)C2)cc1 (configuration not stated)	0.0%	?	.	?	6.9%
CCn1cc(C(=O)NCc2ccc3c(c2)OCO3)c(=O)c2cc(F)c(N3CCN(C(=O)c4ccco4)CC3)cc21	0.7%	?	?	16.4µM*	?
Clc1ccc(Cl)c(OCCN2CCCC2)c1	0.5%	i	.	-2.8%	8.4%
SMILES	Nrf2 activator	ATXN viability	ATXN2 expr inh	Nrf2 inh	A549 tox
Cc1cc(C)c2oc(C(=O)Nc3nnc(C(C)C)s3)cc(=O)c2c1	0.6%	i	.	?	-0.4%
Cc1ncc(-c2ccnc(Nc3ccc(S(C)(=O)=O)cc3)n2)n1C(C)C	.	.	3.43µM*	.	.
CCC1(C2CCN(C(=O)c3ccccc3C(C)=O)CC2)NC(=O)N(CCc2scnc2C)C1=O (configuration not stated)	.	i	.	.	.
O=C(Nc1ccc(CN2CCOCC2)cc1)c1ccc(Cl)cc1	4.4%	i	.	?	-18.4%
Cc1ccc(NC(=O)CSc2nc(-c3ccco3)nc3cc(=O)[nH]n23)c(Cl)c1	4.2%	i	3.4%	5.9%	-3.1%
Cc1cccc(/C(N)=N/OC(=O)c2cccs2)c1	14.1µM*	i	28.1%	?	-10.7%
CCOc1ccc(OCc2cccc(C(=O)N/N=C/c3cccnc3)c2)cc1	-3.7%	i	2.12µM*	?	-15.4%
Cc1oc(-c2ccc3c(c2)OCCO3)cc1C(=O)O	-1.2%	?	7.08µM*	9.2µM*	-5.3%
O=C(Cn1c(COc2ccccc2)nc2ccccc21)Nc1cc(Cl)ccc1Cl	-0.5%	i	-14.7%	18.4µM*	?
C[C@H](c1ccccc1)N1C[C@H](COCc2ccccc2)Oc2cc(N3CC[C@H](O)C3)ccc2S1(=O)=O	4.1%	?	0.0%	.	.
O=C(Nc1ccccc1)Nc1ncc([N+](=O)[O-])s1	-0.1%	22.4µM*	?	?	23.1µM*
Cc1ccc2nsnc2c1S(=O)(=O)Nc1cccc2cccnc12	.	.	.	8.2µM*	?
COc1cc(C(=S)N2CCC(C)CC2)ccc1O	0.1%	i	7.7%	18.4µM*	.
CCN(CC)S(=O)(=O)c1ccc(S(=O)(=O)N2CCCC(C(=O)NC3CC3)C2)cc1 (configuration not stated)	0.2%	i	-35.1%	5.8µM*	1.5%
C[C@]12C=CC(=O)C=C1CC[C@@H]1[C@@H]2[C@@H](O)C[C@@]2(C)[C@@H]1CC[C@]2(O)C(=O)CO	.	.	-3.5%	.	.
O=C(N/N=C/C=C/c1ccco1)c1cccnc1	?	i	0.0%	21.2%	-13.2%
CCOc1ccc(OCC)c(NS(=O)(=O)c2c(C)[nH]c(=O)[nH]c2=O)c1	-1.2%	.	.	.	3.1%
CC(C)OC(=O)[C@H](C)N[P@](=O)(OC[C@H]1O[C@@H](n2ccc(=O)[nH]c2=O)[C@](C)(F)[C@H]1O)Oc1ccccc1	.	.	-7.1%	.	.
COc1cccc(NC(=O)N2CCN(c3nc(-c4cccc(OC)c4)cs3)CC2)c1	0.1%	14.1µM*	.	?	-17.3%
CSC(SC)=C(C#N)C(=O)c1ccccc1	16.3%	.	22.4µM*	9.5%	?

Assay outcomes deposited in PubChem BioAssay by National Center for Advancing Translational Sciences (NCATS).
